Results as given in PubChem BioAssay AID1159580 (chemical genetic matrix, 2015).
The campaign covered roughly 5,500 compounds. About 2,000 (36%) were called active. Not shown: some 18% with an inconclusive outcome. Rule as the data show it: active = normalized growth mostly below about 0.91 (no sharp cut-off); inconclusive = no clear call, values can overlap the other calls; inactive = mostly above about 0.92. This is one part of the list.

Assay: chemical genetic growth profiling, strain panel (AID 1159580);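 also: tested at 20 µM; growth read once vehicle control cultures reached saturation at 30 °C; 1 = growth at the plate median or of vehicle wells; lower values mean less growth of the strain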
Conditions: growth OD

Measured: normalized growth

COc1ccc2c(c1)[C@@]1(C)CCC(=O)C[C@H]1CC2
inactive: S. cerevisiae deletion strains, locus YAL013W, strain DEP1, hits give low values 0.984 | S. cerevisiae deletion strains, locus YAL021C, strain ccr4, hits give low values 0.989 | S. cerevisiae deletion strains, locus YAL026C, strain drs2, hits give low values 0.982 | S. cerevisiae deletion strains, locus YAL030W, strain snc1, hits give low values 0.959 | S. cerevisiae deletion strains, locus YBL061C, strain skt5, hits give low values 0.989 | S. cerevisiae deletion strains, locus YBR009C, strain hhf1, hits give low values 0.98 | S. cerevisiae deletion strains, locus YBR021W, strain FUR4, hits give low values 0.969 | S. cerevisiae deletion strains, locus YBR023C, strain chs3, hits give low values 0.98 | S. cerevisiae deletion strains, locus YBR171W, strain sec66, hits give low values 0.93 | S. cerevisiae deletion strains, locus YBR229C, strain ROT2, hits give low values 0.994 | S. cerevisiae deletion strains, locus YBR231C, strain swc5, hits give low values 0.986 | S. cerevisiae deletion strains, locus YBR279W, strain paf1, hits give low values 0.98 | S. cerevisiae deletion strains, locus YCL011C, strain gbp2, hits give low values 0.961 | S. cerevisiae deletion strains, locus YCL016C, strain dcc1, hits give low values 0.976 | S. cerevisiae deletion strains, locus YCL029C, strain bik1, hits give low values 0.985 | S. cerevisiae deletion strains, locus YCL061C, strain MRC1, hits give low values 0.949 | S. cerevisiae deletion strains, locus YCL069W, strain vba3, hits give low values 0.963 | S. cerevisiae deletion strains, locus YCR088W, strain abp1, hits give low values 0.978 | S. cerevisiae deletion strains, locus YDL005C, strain med2, hits give low values 0.954 | S. cerevisiae deletion strains, locus YDL035C, strain GPR1, hits give low values 1.01 | S. cerevisiae deletion strains, locus YDL040C, strain nat1, hits give low values 0.969 | S. cerevisiae deletion strains, locus YDL074C, strain BRE1, hits give low values 1.01 | S. cerevisiae deletion strains, locus YDL101C, strain DUN1, hits give low values 1 | S. cerevisiae deletion strains, locus YDL134C, strain PPH21, hits give low values 0.995 | S. cerevisiae deletion strains, locus YDL185W, strain tfp1, hits give low values 0.977 | S. cerevisiae deletion strains, locus YDL192W, strain arf1, hits give low values 0.98 | S. cerevisiae deletion strains, locus YDR001C, strain nth1, hits give low values 0.973 | S. cerevisiae deletion strains, locus YDR069C, strain doa4, hits give low values 0.963 | S. cerevisiae deletion strains, locus YDR101C, strain arx1, hits give low values 0.985 | S. cerevisiae deletion strains, locus YDR137W, strain rgp1, hits give low values 0.902 | S. cerevisiae deletion strains, locus YDR159W, strain sac3, hits give low values 0.937 | S. cerevisiae deletion strains, locus YDR162C, strain NBP2, hits give low values 1.01 | S. cerevisiae deletion strains, locus YDR195W, strain ref2 1.01 | S. cerevisiae deletion strains, locus YDR297W, strain sur2, hits give low values 0.98 | S. cerevisiae deletion strains, locus YDR318W, strain mcm21, hits give low values 0.975 | S. cerevisiae deletion strains, locus YDR334W, strain swr1, hits give low values 0.94 | S. cerevisiae deletion strains, locus YDR335W, strain msn5, hits give low values 0.967 | S. cerevisiae deletion strains, locus YDR388W, hits give low values 0.978 | S. cerevisiae deletion strains, locus YDR392W, strain spt3, hits give low values 0.938 | S. cerevisiae deletion strains, locus YDR502C, strain sam2, hits give low values 0.951 | S. cerevisiae deletion strains, locus YEL003W, strain gim4, hits give low values 0.942 | S. cerevisiae deletion strains, locus YEL037C, strain rad23, hits give low values 0.97 | S. cerevisiae deletion strains, locus YEL061C, strain CIN8 (second series), hits give low values 0.97 | S. cerevisiae deletion strains, locus YER015W, strain faa2, hits give low values 0.973 | S. cerevisiae deletion strains, locus YER016W, strain bim1, hits give low values 0.965 | S. cerevisiae deletion strains, locus YER110C, hits give low values 0.958 | S. cerevisiae deletion strains, locus YER111C, strain swi4, hits give low values 0.942 | S. cerevisiae deletion strains, locus YER155C, strain BEM2 (second series), hits give low values 0.899 | S. cerevisiae deletion strains, locus YER155C, strain BEM2, hits give low values 0.989 | S. cerevisiae deletion strains, locus YER167W, strain BCK2, hits give low values 0.996 | S. cerevisiae deletion strains, locus YFR010W, strain ubp6, hits give low values 0.992 | S. cerevisiae deletion strains, locus YGL078C, strain dbp3, hits give low values 0.983 | S. cerevisiae deletion strains, locus YGL086W, strain mad1, hits give low values 0.964 | S. cerevisiae deletion strains, locus YGL173C, strain kem1, hits give low values 0.949 | S. cerevisiae deletion strains, locus YGL227W, strain vid30, hits give low values 0.96 | S. cerevisiae deletion strains, locus YGL240W, strain doc1, hits give low values 0.923 | S. cerevisiae deletion strains, locus YGL248W, strain PDE1, hits give low values 0.998 | S. cerevisiae deletion strains, locus YGL253W, strain hxk2, hits give low values 0.932 | S. cerevisiae deletion strains, locus YGR135W, strain pre9, hits give low values 0.947 | S. cerevisiae deletion strains, locus YGR252W, strain gcn5, hits give low values 0.933 | S. cerevisiae deletion strains, locus YHR013C, strain ard1, hits give low values 0.966 | S. cerevisiae deletion strains, locus YHR027C, strain rpn1, hits give low values 0.965 | S. cerevisiae deletion strains, locus YHR079C, strain IRE1 (second series), hits give low values 0.977 | S. cerevisiae deletion strains, locus YHR094C, strain hxt1, hits give low values 0.968 | S. cerevisiae deletion strains, locus YHR129C, strain ARP1, hits give low values 0.992 | S. cerevisiae deletion strains, locus YHR142W, strain chs7, hits give low values 0.954 | S. cerevisiae deletion strains, locus YHR200W, strain rpn10, hits give low values 0.971 | S. cerevisiae deletion strains, locus YIL066C, strain RNR3, hits give low values 1.01 | S. cerevisiae deletion strains, locus YIL073C, strain SPO22, hits give low values 0.964 | S. cerevisiae deletion strains, locus YIL125W, strain kgd1, hits give low values 0.994 | S. cerevisiae deletion strains, locus YIR030C, strain dcg1, hits give low values 0.974 | S. cerevisiae deletion strains, locus YJL092W, strain hpr5, hits give low values 0.948 | S. cerevisiae deletion strains, locus YJL095W, strain BCK1 (second series), hits give low values 0.959 | S. cerevisiae deletion strains, locus YJL095W, strain BCK1, hits give low values 0.958 | S. cerevisiae deletion strains, locus YJL115W, strain asf1, hits give low values 0.936 | S. cerevisiae deletion strains, locus YJL129C, strain trk1, hits give low values 0.973 | S. cerevisiae deletion strains, locus YJL134W, strain LCB3, hits give low values 0.995 | S. cerevisiae deletion strains, locus YJL154C, strain vps35, hits give low values 0.958 | S. cerevisiae deletion strains, locus YJL164C, strain tpk1, hits give low values 0.972 | S. cerevisiae deletion strains, locus YJL166W, strain qcr8, hits give low values 0.96 | S. cerevisiae deletion strains, locus YJL168C, strain set2, hits give low values 0.951 | S. cerevisiae deletion strains, locus YJL187C, strain SWE1 (second series), hits give low values 0.998 | S. cerevisiae deletion strains, locus YKL009W, strain mrt4, hits give low values 0.997 | S. cerevisiae deletion strains, locus YKL068W, hits give low values 0.993 | S. cerevisiae deletion strains, locus YKL085W, strain MDH1 (second series), hits give low values 0.986 | S. cerevisiae deletion strains, locus YKL085W, strain MDH1, hits give low values 0.986 | S. cerevisiae deletion strains, locus YKL160W, strain elf1, hits give low values 0.977 | S. cerevisiae deletion strains, locus YKL190W, strain CNB1, hits give low values 0.994 | S. cerevisiae deletion strains, locus YKR001C, strain vps1, hits give low values 0.953 | S. cerevisiae deletion strains, locus YKR026C, strain gcn3, hits give low values 0.976 | S. cerevisiae deletion strains, locus YKR091W, strain srl3, hits give low values 0.968 | S. cerevisiae deletion strains, locus YLL001W, strain dnm1, hits give low values 0.951 | S. cerevisiae deletion strains, locus YLL026W, hits give low values 0.964 | S. cerevisiae deletion strains, locus YLL041C, strain sdh2, hits give low values 0.98 | S. cerevisiae deletion strains, locus YLR027C, strain aat2, hits give low values 0.968 | S. cerevisiae deletion strains, locus YLR039C, strain RIC1, hits give low values 0.96 | S. cerevisiae deletion strains, locus YLR058C, strain SHM2, hits give low values 0.995 | S. cerevisiae deletion strains, locus YLR102C, strain apc9, hits give low values 0.985 | S. cerevisiae deletion strains, locus YLR221C, strain rsa3, hits give low values 0.969 | S. cerevisiae deletion strains, locus YLR258W, strain gsy2, hits give low values 0.967 | S. cerevisiae deletion strains, locus YLR262C, strain YPT6 (second series), hits give low values 0.969 | S. cerevisiae deletion strains, locus YLR262C, strain YPT6, hits give low values 0.973 | S. cerevisiae deletion strains, locus YLR268W, strain sec22, hits give low values 0.965 | S. cerevisiae deletion strains, locus YLR320W, strain mms22, hits give low values 0.966 | S. cerevisiae deletion strains, locus YLR342W, strain FKS1, hits give low values 0.969 | S. cerevisiae deletion strains, locus YLR357W, strain rsc2, hits give low values 0.947 | S. cerevisiae deletion strains, locus YLR370C, strain arc18, hits give low values 0.953 | S. cerevisiae deletion strains, locus YLR371W, strain rom2, hits give low values 0.98 | S. cerevisiae deletion strains, locus YLR384C, strain iki3, hits give low values 0.969 | S. cerevisiae deletion strains, locus YLR418C, strain cdc73, hits give low values 0.956 | S. cerevisiae deletion strains, locus YML016C, strain PPZ1, hits give low values 0.989 | S. cerevisiae deletion strains, locus YML032C, strain rad52, hits give low values 0.988 | S. cerevisiae deletion strains, locus YML120C, strain ndi1, hits give low values 0.953 | S. cerevisiae deletion strains, locus YML124C, strain tub3, hits give low values 0.976 | S. cerevisiae deletion strains, locus YMR058W, strain fet3, hits give low values 0.948 | S. cerevisiae deletion strains, locus YMR078C, strain ctf18, hits give low values 0.965 | S. cerevisiae deletion strains, locus YMR125W, strain sto1, hits give low values 0.97 | S. cerevisiae deletion strains, locus YMR129W, hits give low values 0.994 | S. cerevisiae deletion strains, locus YMR205C, strain PFK2, hits give low values 0.976 | S. cerevisiae deletion strains, locus YMR223W, strain ubp8, hits give low values 0.98 | S. cerevisiae deletion strains, locus YMR231W, strain pep5, hits give low values 0.968 | S. cerevisiae deletion strains, locus YMR307W, strain GAS1, hits give low values 1 | S. cerevisiae deletion strains, locus YNL067W, strain RPL9B, hits give low values 0.975 | S. cerevisiae deletion strains, locus YNL071W, strain lat1, hits give low values 0.955 | S. cerevisiae deletion strains, locus YNL153C, strain GIM3, hits give low values 0.995 | S. cerevisiae deletion strains, locus YNL233W, strain BNI4, hits give low values 0.959 | S. cerevisiae deletion strains, locus YNL248C, strain rpa49, hits give low values 1.03 | S. cerevisiae deletion strains, locus YNL250W, strain rad50, hits give low values 0.968 | S. cerevisiae deletion strains, locus YNL271C, strain bni1, hits give low values 0.97 | S. cerevisiae deletion strains, locus YNL298W, strain CLA4, hits give low values 0.976 | S. cerevisiae deletion strains, locus YNL307C, strain MCK1, hits give low values 0.963 | S. cerevisiae deletion strains, locus YNL322C, strain KRE1 (second series), hits give low values 0.964 | S. cerevisiae deletion strains, locus YNL322C, strain KRE1, hits give low values 0.989 | S. cerevisiae deletion strains, locus YNR049C, strain mso1, hits give low values 0.932 | S. cerevisiae deletion strains, locus YNR052C, strain pop2, hits give low values 0.971 | S. cerevisiae deletion strains, locus YOL012C, strain htz1 1.7 | S. cerevisiae deletion strains, locus YOL147C, strain pex11, hits give low values 0.967 | S. cerevisiae deletion strains, locus YOR001W, strain rrp6, hits give low values 0.97 | S. cerevisiae deletion strains, locus YOR061W, strain CKA2, hits give low values 1 | S. cerevisiae deletion strains, locus YOR069W, strain VPS5, hits give low values 0.989 | S. cerevisiae deletion strains, locus YOR070C, strain gyp1, hits give low values 0.97 | S. cerevisiae deletion strains, locus YOR080W, strain dia2, hits give low values 0.956 | S. cerevisiae deletion strains, locus YOR083W, strain WHI5, hits give low values 0.969 | S. cerevisiae deletion strains, locus YOR106W, strain vam3, hits give low values 1 | S. cerevisiae deletion strains, locus YOR136W, strain idh2, hits give low values 0.98 | S. cerevisiae deletion strains, locus YOR144C, strain elg1, hits give low values 0.975 | S. cerevisiae deletion strains, locus YOR184W, strain ser1, hits give low values 0.92 | S. cerevisiae deletion strains, locus YOR265W, strain rbl2, hits give low values 0.973 | S. cerevisiae deletion strains, locus YOR270C, strain vph1, hits give low values 0.997 | S. cerevisiae deletion strains, locus YOR290C, strain snf2, hits give low values 0.957 | S. cerevisiae deletion strains, locus YOR316C, strain cot1, hits give low values 0.974 | S. cerevisiae deletion strains, locus YPL051W, strain arl3, hits give low values 0.985 | S. cerevisiae deletion strains, locus YPL078C, strain atp4, hits give low values 0.95 | S. cerevisiae deletion strains, locus YPL106C, strain sse1, hits give low values 0.928 | S. cerevisiae deletion strains, locus YPL240C, strain hsp82, hits give low values 0.977 | S. cerevisiae deletion strains, locus YPR119W, strain clb2, hits give low values 0.974 | S. cerevisiae deletion strains, locus YPR141C, strain kar3, hits give low values 0.976 | S. cerevisiae deletion strains, locus YPR163C, strain tif3, hits give low values 0.973 | S. cerevisiae deletion strains, locus YPR167C, strain met16, hits give low values 0.974 | S. cerevisiae deletion strains, strain wtn01, hits give low values 0.972 | S. cerevisiae strains, strain wild type, hits give low values 1.01
